Source: PubChem BioAssay AID1159580 (chemical genetic matrix, 2015)
Out of some 5,500 compounds screened, about 2,000 (36%) were called active. Inconclusive results (about 18%) are left out. No stated cut-off is given here; in the data, active means normalized growth mostly below about 0.91 (no sharp cut-off); inconclusive means no clear call, values can overlap the other calls; inactive means mostly above about 0.92. The list shows a part of the results.

Assay: chemical genetic growth profiling, strain panel (AID 1159580);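 further: tested at 20 µM; growth read once vehicle control cultures reached saturation at 30 °C; 1 = growth at the plate median or of vehicle wells; lower values mean less growth of the strain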
Conditions: S. cerevisiae deletion strains, growth OD
[1] = locus YAR019C, strain CDC15, active compounds read low
[2] = locus YBL105C, strain PKC1, active compounds read low
[3] = locus YBR135W, strain CKS1, active compounds read low
[4] = locus YBR136W, strain MEC1, active compounds read low
[5] = locus YBR160W, strain CDC28, active compounds read low
[6] = locus YDL017W, strain CDC7, active compounds read low
[7] = locus YDL028C, strain MPS1, active compounds read low
[8] = locus YDL101C, strain DUN1, active compounds read low
[9] = locus YDL108W, strain KIN28, active compounds read low
[10] = locus YDL132W, strain cdc53, active compounds read low
[11] = locus YDL214C, strain PRR2, active compounds read low
[12] = locus YDR052C, strain DBF4, active compounds read low
[13] = locus YDR054C, strain cdc34, active compounds read low
[14] = locus YDR226W, strain ADK1, active compounds read low
[15] = locus YDR477W, strain SNF1, active compounds read low
[16] = locus YER123W, strain YCK3, active compounds read low
[17] = locus YER133W, strain GLC7, active compounds read low
[18] = locus YFL009W, strain cdc4, active compounds read low
[19] = locus YFL029C, strain CAK1, active compounds read low
[20] = locus YFR003C, strain YPI1, active compounds read low
[21] = locus YFR019W, strain FAB1, active compounds read low
[22] = locus YFR028C, strain CDC14, active compounds read low
[23] = locus YGR040W, strain KSS1, active compounds read low
[24] = locus YGR052W, strain FMP48, active compounds read low
[25] = locus YGR092W, strain DBF2, active compounds read low
[26] = locus YHR030C, strain SLT2, active compounds read low
[27] = locus YHR079C, strain IRE1, active compounds read low
[28] = locus YHR082C, strain KSP1, active compounds read low
[29] = locus YHR205W, strain SCH9, active compounds read low
[30] = locus YIL147C, strain SLN1, active compounds read low
[31] = locus YJL095W, strain BCK1, active compounds read low
[32] = locus YJL128C, strain PBS2, active compounds read low
[33] = locus YJL157C, strain FAR1, active compounds read low
[34] = locus YJR016C, strain ILV3, active compounds read low
[35] = locus YJR066W, strain TOR1 (second series), active compounds read low
[36] = locus YJR066W, strain TOR1, active compounds read low
[37] = locus YKL048C, strain ELM1, active compounds read low
[38] = locus YKL067W, strain YNK1, active compounds read low
[39] = locus YKL101W, strain HSL1, active compounds read low
[40] = locus YKL193C, strain SDS22, active compounds read low
[41] = locus YKL203C, strain TOR2, active compounds read low
[42] = locus YLR113W, strain HOG1, active compounds read low
[43] = locus YLR133W, strain CKI1, active compounds read low
[44] = locus YLR403W, strain SFP1, active compounds read low
[45] = locus YML070W, strain DAK1, active compounds read low
[46] = locus YMR001C, strain CDC5, active compounds read low
[47] = locus YMR205C, strain PFK2 (second series), active compounds read low
[48] = locus YMR277W, strain FCP1, active compounds read low
[49] = locus YNL006W, strain LST8, active compounds read low
[50] = locus YNL020C, strain ARK1, active compounds read low
[51] = locus YNL161W, strain CBK1, active compounds read low
[52] = locus YNL183C, strain NPR1, active compounds read low
[53] = locus YNL207W, strain RIO2, active compounds read low
[54] = locus YNL222W, strain SSU72, active compounds read low
[55] = locus YNL307C, strain MCK1 (second series), active compounds read low
[56] = locus YOL078W, strain AVO1, active compounds read low
[57] = locus YOL136C, strain PFK27, active compounds read low
[58] = locus YOR061W, strain CKA2, active compounds read low
[59] = locus YOR119C, strain RIO1, active compounds read low
[60] = locus YOR231W, strain MKK1, active compounds read low
[61] = locus YOR329C, strain SCD5, active compounds read low
[62] = locus YPL031C, strain PHO85, active compounds read low
[63] = locus YPL153C, strain RAD53, active compounds read low
[64] = locus YPL204W, strain HRR25, active compounds read low
[65] = locus YPL209C, strain IPL1, active compounds read low
[66] = locus YPL256C, strain CLN2, active compounds read low
[67] = locus YPR025C, strain CCL1, active compounds read low
[68] = locus YPR106W, strain ISR1, active compounds read low
[69] = locus YPR111W, strain DBF20, active compounds read low
[70] = strain NNK1, active compounds read low
[71] = strain TSCII, active compounds read low

Measured: normalized growth

CS/C(Nc1cccc(C(F)(F)F)c1)=C(/C#N)S(=O)(=O)c1ccc(Cl)cc1
inactive: [1] 0.951 | [2] 0.945 | [3] 0.953 | [4] 0.941 | [5] 0.948 | [6] 0.948 | [7] 0.957 | [8] 0.953 | [9] 0.949 | [10] 0.953 | [11] 0.96 | [12] 0.932 | [13] 0.946 | [14] 0.931 | [15] 0.963 | [16] 0.941 | [17] 0.971 | [18] 0.942 | [19] 0.934 | [20] 0.944 | [21] 0.957 | [22] 0.948 | [23] 0.947 | [24] 0.943 | [25] 0.937 | [26] 0.996 | [27] 0.987 | [28] 1.01 | [29] 0.914 | [30] 0.953 | [31] 0.916 | [32] 0.935 | [33] 0.954 | [34] 0.944 | [35] 0.95 | [36] 0.988 | [37] 0.946 | [38] 0.972 | [39] 0.954 | [40] 0.951 | [41] 1 | [42] 0.882 | [43] 0.945 | [44] 0.925 | [45] 0.962 | [46] 0.948 | [47] 0.978 | [48] 0.956 | [49] 0.958 | [50] 0.943 | [51] 0.94 | [52] 0.992 | [53] 0.936 | [54] 0.957 | [55] 0.926 | [56] 0.951 | [57] 0.915 | [58] 0.985 | [59] 1.01 | [60] 0.94 | [61] 0.951 | [62] 0.956 | [63] 0.973 | [64] 0.911 | [65] 0.943 | [66] 0.981 | [67] 0.946 | [68] 0.954 | [69] 0.949 | [70] 0.947 | [71] 0.942

N#C/C(=N/Nc1cccc(C(F)(F)F)c1)C(=O)c1csc(-c2cccnc2)n1
active: [16] 0.56 | [21] 0.364 | [24] 0.566 | [25] 0.297 | [26] 0.115 | [27] 0.139 | [28] 0.292 | [31] 0.232 | [35] 0.578 | [36] 0.343 | [37] 0.632 | [39] 0.534 | [42] 0.34 | [43] 0.711 | [45] 0.578 | [50] 0.626 | [52] 0.46 | [55] 0.461 | [57] 0.529 | [60] 0.198 | [62] 0.484 | [63] 0.317 | [64] 0.464 | [66] 0.236
inactive: [1] 0.96 | [2] 0.958 | [3] 0.955 | [4] 0.962 | [5] 0.961 | [6] 0.96 | [7] 0.962 | [8] 0.964 | [9] 0.963 | [10] 0.964 | [11] 0.83 | [12] 0.945 | [13] 0.939 | [14] 0.963 | [15] 0.762 | [17] 0.883 | [18] 0.96 | [19] 0.955 | [20] 0.961 | [22] 0.967 | [23] 0.832 | [29] 0.75 | [30] 0.96 | [32] 0.923 | [33] 0.802 | [34] 0.954 | [38] 0.854 | [40] 0.959 | [41] 0.763 | [44] 0.776 | [46] 0.964 | [47] 0.807 | [48] 0.955 | [49] 0.961 | [51] 0.956 | [53] 0.941 | [54] 0.96 | [56] 0.955 | [58] 0.85 | [59] 0.838 | [61] 0.966 | [65] 0.957 | [67] 0.956 | [68] 0.971 | [69] 0.958 | [70] 0.95 | [71] 0.954
